The source of these data is PubChem BioAssay (NCATS).

Molecules are shown by their SMILES. Inconclusive results are not listed. Entries that show only a call come without a potency. Activity calls are given as the source filed them. Calls come from the whole dose curve; as a rule, active = well fitted inhibition curve with a large enough effect; inconclusive = small, poorly fitted or top-dose-only effect; inactive = flat fitted curve, though single readings scatter.

Test system in the first assay: not listed separately
The assay is described as follows: Drug repurposing screens with cells derived from glioblastoma tumor samples (AID 1345199). Note: nearly all actives have a fitted effect of over 40% in size. Conditions: GBM patient neurospheres viability, ATP luminescence, 48 h; at 46.1 µM (top of the series); tumour line C. A digest of the protocol: (§1)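 Primary testing used CD133+ neurospheres from four GBM patients, seven concentrations, 48 h exposure and ATP-based viability; confirmation added three slower-growing patient lines.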
In the case of `CO/N=C(\C(=O)N[C@@H]1C(=O)N2C(C(=O)O)=C(CSC(=O)c3ccco3)CS[C@H]12)c1csc(N)n1`, the activity, negative = cell killing was -21.7% (inactive). On the same count and under the same terms, the same measure for `O=C(O)C1=C(CSc2nnnn2CS(=O)(=O)O)CS[C@@H]2[C@H](NC(=O)[C@H](O)c3ccccc3)C(=O)N12`: -17.1% (inactive); for `CCCCC`: 22.7% (inactive).

The next assay relates to astro (control astrocytes). The assay is described as above. The following applies: viability, ATP luminescence, 48 h; series mostly up to 45.9 µM. In a few lines: as §1
Take `C=CC[N+]1([C@H]2C[C@H]3[C@@H]4CC[C@H]5C[C@H](O)[C@@H](N6CCOCC6)C[C@]5(C)[C@H]4CC[C@]3(C)[C@H]2OC(C)=O)CCCC1`: the Potency entry was “inactive”.

With `CC1CCC(NC(=O)N(CCCl)N=O)CC1` (stereo unspecified), the Potency result was “inactive”.

For `Cc1cc2nc3c(=O)[nH]c(=O)nc-3n(C[C@H](O)[C@H](O)[C@H](O)COP(=O)(O)OP(=O)(O)OC[C@H]3O[C@@H](n4cnc5c(N)ncnc54)[C@H](O)[C@@H]3O)c2cc1C`, the Potency entry was “inactive”. `CO[C@H]1O[C@@H]2O[C@@]3(C)CC[C@H]4[C@H](C)CC[C@@H]([C@H]1C)[C@@]24OO3`: the Potency entry is “inactive”. The same measure, in the same setting: the same measure for `CC(C)(Oc1ccc(C2CCCc3ccccc32)cc1)C(=O)O` (stereo unspecified): “inactive”. The same measure, in the same setting: the same measure for `Cc1ccc(S(=O)(=O)NCl)cc1`: “inactive”; for `CCOC(=O)Cc1ccc(-c2ccccc2)cc1`: “inactive”.

Regarding `CC(C)C1=CC2=CC[C@@H]3[C@](C)(CCC[C@@]3(C)C(=O)O)[C@H]2CC1`, the Potency result was “inactive”. On the same count and under the same terms, the same measure for `CCc1ccc(S(=O)(=O)O)cc1`: “inactive”; for `CCOC(=O)[C@H](CS)NCCN[C@@H](CS)C(=O)OCC`: “inactive”. On the same count and under the same terms, the same measure for `O=C1c2ccccc2C(=O)C1c1ccc(F)cc1`: “inactive”. Same read-out and setting: the same measure for `OCc1ccccc1`: “inactive”; for `O=C1N=C2SCCN2C(=O)C1Cc1ccc(Cl)cc1` (stereo unspecified): “inactive”.
